Source: ChEMBL document CHEMBL1961873, “Compounds: GSK PKIS; Assays: Nanosyn kinase panel” (2012)

Assays:
[1] = target: Serine/threonine-protein kinase pim-2 (Homo sapiens) (UniProt Q9P1W9); settings: at 1 µM;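 further: each value is a mean of the inhibition measurements against the kinase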
[2] = target: Serine/threonine-protein kinase pim-3 (Homo sapiens) (UniProt Q86V86); settings: at 0.1 µM
[3] = target: Serine/threonine-protein kinase pim-3 (Homo sapiens) (UniProt Q86V86); settings: at 1 µM
[4] = target: T1, MAP kinase-activated protein kinase 5 (Homo sapiens) (UniProt Q8IW41); settings: at 0.1 µM
T1 sequence (whole entry): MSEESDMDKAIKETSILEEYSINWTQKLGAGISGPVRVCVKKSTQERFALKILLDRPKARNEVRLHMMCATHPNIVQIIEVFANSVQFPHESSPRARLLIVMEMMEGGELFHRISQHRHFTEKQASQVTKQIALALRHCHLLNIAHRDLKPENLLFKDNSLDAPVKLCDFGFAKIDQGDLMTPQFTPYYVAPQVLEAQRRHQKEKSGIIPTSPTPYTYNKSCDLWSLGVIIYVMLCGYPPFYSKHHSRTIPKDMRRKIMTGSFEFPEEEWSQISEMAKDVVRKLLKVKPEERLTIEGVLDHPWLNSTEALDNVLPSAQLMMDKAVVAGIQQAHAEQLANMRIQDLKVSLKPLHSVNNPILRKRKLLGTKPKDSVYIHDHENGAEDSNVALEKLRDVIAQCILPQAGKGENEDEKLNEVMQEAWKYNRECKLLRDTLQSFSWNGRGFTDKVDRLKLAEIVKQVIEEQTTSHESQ

[5] = target: T1, MAP kinase-activated protein kinase 5 (Homo sapiens); settings: at 1 µM
[6] = target: Serine/threonine-protein kinase SIK1 (Homo sapiens) (UniProt P57059); settings: at 0.1 µM
Serine/threonine-protein kinase SIK1 (Homo sapiens), sequence (P57059 whole entry): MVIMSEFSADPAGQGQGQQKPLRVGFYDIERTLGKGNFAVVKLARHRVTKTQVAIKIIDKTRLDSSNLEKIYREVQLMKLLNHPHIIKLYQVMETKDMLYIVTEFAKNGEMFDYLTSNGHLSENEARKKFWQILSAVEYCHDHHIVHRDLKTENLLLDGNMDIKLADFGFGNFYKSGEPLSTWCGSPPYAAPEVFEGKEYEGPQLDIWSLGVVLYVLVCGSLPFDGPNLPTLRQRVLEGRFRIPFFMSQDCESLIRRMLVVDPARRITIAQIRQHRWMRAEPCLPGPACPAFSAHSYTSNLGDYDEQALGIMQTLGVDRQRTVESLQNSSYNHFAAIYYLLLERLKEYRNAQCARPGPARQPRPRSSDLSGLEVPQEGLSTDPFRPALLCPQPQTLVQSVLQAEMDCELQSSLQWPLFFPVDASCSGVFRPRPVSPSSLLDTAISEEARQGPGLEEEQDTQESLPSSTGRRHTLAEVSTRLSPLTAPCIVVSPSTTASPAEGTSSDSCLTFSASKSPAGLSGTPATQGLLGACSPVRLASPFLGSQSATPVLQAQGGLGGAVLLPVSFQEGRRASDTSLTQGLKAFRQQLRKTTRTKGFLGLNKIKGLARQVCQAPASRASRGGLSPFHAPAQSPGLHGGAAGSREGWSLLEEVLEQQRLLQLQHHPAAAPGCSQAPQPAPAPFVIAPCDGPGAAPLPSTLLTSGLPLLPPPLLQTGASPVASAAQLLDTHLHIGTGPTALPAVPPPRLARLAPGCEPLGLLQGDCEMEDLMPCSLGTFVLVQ

[7] = target: Serine/threonine-protein kinase SIK1 (Homo sapiens) (UniProt P57059); settings: at 1 µM
[8] = target: Serine/threonine-protein kinase SIK2 (Homo sapiens) (UniProt Q9H0K1); settings: at 0.1 µM
Serine/threonine-protein kinase SIK2 (Homo sapiens), sequence (Q9H0K1 whole entry, looked up): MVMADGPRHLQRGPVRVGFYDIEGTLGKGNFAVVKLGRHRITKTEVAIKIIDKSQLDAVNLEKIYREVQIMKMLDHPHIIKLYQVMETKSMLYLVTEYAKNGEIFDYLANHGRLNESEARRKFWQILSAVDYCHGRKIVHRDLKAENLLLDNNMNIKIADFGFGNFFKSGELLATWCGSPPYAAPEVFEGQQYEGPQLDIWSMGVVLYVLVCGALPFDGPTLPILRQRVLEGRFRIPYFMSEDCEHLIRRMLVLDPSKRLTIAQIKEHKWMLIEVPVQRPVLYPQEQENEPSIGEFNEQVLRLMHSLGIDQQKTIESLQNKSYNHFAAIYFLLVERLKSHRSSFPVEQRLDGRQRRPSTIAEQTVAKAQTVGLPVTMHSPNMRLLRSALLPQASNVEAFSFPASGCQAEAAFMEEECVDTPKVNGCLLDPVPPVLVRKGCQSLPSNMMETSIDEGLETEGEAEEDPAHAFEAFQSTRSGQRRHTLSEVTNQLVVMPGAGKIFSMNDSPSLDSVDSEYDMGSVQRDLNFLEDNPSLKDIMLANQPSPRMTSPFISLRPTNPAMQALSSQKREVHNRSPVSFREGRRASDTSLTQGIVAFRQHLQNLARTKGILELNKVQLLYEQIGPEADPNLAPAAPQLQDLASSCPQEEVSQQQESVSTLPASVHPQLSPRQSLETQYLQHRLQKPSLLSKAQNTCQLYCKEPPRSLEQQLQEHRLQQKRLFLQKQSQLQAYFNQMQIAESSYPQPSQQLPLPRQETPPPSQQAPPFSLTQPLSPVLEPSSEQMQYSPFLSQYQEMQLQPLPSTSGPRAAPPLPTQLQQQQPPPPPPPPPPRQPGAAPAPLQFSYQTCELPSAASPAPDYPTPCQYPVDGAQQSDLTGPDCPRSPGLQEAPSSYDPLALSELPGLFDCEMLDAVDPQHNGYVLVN

[9] = target: Serine/threonine-protein kinase SIK2 (Homo sapiens) (UniProt Q9H0K1); settings: at 1 µM
[10] = target: T2, Serine/threonine-protein kinase TBK1 (Homo sapiens) (UniProt Q9UHD2); settings: at 0.1 µM
T2 sequence (whole entry): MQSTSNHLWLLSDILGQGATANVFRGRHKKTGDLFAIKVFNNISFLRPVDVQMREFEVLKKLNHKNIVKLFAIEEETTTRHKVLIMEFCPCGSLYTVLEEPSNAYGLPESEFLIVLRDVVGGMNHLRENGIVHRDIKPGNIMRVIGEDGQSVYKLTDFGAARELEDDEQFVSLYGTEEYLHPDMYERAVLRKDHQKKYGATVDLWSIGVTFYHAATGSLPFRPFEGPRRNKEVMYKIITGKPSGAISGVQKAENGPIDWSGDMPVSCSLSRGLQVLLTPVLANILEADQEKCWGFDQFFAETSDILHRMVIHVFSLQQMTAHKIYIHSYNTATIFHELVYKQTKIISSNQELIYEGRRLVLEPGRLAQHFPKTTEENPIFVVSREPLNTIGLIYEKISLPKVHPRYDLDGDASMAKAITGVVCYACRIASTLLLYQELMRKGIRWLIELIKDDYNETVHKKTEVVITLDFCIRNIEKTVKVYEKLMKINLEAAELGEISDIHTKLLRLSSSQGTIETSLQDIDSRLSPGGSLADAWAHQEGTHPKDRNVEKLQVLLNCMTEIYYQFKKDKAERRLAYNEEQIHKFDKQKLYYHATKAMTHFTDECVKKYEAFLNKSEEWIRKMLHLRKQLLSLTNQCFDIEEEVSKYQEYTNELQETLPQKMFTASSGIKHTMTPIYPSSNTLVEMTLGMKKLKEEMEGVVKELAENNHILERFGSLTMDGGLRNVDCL

[11] = target: T2, Serine/threonine-protein kinase TBK1 (Homo sapiens); settings: at 1 µM
[12] = target: T3, Testis-specific serine/threonine-protein kinase 1 (Homo sapiens) (UniProt Q9BXA7); settings: at 0.1 µM
T3 sequence (whole entry): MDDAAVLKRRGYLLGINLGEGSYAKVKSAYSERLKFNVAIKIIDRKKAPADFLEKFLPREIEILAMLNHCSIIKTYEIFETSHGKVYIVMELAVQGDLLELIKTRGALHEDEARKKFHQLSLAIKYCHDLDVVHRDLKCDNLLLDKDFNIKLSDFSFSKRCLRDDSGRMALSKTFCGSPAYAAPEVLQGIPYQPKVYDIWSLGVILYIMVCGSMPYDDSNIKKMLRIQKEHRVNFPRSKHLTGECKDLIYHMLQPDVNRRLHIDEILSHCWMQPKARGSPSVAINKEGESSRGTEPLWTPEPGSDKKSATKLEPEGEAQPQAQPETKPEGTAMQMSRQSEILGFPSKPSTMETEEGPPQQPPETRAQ

[13] = target: T3, Testis-specific serine/threonine-protein kinase 1 (Homo sapiens); settings: at 1 µM
[14] = target: T4, Testis-specific serine/threonine-protein kinase 2 (Homo sapiens) (UniProt Q96PF2); settings: at 0.1 µM
T4 sequence (whole entry): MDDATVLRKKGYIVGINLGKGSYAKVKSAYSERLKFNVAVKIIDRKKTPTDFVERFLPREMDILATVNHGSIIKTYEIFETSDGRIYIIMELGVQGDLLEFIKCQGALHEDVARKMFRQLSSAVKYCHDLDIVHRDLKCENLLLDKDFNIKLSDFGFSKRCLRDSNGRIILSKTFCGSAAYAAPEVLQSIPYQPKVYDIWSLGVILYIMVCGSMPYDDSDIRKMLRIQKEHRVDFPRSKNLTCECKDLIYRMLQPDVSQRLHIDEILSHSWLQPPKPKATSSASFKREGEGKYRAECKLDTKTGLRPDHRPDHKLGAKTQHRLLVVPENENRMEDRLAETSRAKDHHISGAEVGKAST

[15] = target: T4, Testis-specific serine/threonine-protein kinase 2 (Homo sapiens); settings: at 1 µM
[16] = target: Casein kinase I isoform alpha (Homo sapiens) (UniProt P48729); settings: at 0.1 µM
Casein kinase I isoform alpha (Homo sapiens), sequence (P48729 2-337 limits assumed): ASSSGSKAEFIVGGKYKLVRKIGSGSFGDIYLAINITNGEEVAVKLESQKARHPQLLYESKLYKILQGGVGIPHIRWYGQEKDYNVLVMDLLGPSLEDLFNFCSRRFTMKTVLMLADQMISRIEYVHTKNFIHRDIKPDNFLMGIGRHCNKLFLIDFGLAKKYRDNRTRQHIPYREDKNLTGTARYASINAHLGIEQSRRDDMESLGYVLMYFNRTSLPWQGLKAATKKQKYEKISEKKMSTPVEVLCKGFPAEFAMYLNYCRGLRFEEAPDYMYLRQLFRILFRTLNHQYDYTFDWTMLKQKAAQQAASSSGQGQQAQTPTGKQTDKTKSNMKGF

[17] = target: Casein kinase I isoform alpha (Homo sapiens) (UniProt P48729); settings: at 1 µM
[18] = target: Casein kinase I isoform gamma-1 (Homo sapiens) (UniProt Q9HCP0); settings: at 0.1 µM
Casein kinase I isoform gamma-1 (Homo sapiens), sequence (Q9HCP0 whole entry, looked up, canonical isoform): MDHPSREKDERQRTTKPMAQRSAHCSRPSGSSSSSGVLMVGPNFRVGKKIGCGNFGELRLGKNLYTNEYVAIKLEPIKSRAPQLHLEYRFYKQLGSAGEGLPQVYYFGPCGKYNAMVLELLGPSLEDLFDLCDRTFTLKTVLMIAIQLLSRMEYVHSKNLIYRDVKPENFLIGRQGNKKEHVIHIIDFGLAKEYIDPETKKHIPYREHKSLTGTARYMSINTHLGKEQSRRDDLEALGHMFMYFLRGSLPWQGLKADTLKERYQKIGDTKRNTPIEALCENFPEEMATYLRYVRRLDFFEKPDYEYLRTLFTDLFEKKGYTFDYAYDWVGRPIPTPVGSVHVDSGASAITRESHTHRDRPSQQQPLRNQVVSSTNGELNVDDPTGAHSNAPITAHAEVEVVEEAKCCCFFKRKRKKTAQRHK

[19] = target: Casein kinase I isoform gamma-1 (Homo sapiens) (UniProt Q9HCP0); settings: at 1 µM
[20] = target: Casein kinase I isoform gamma-2 (Homo sapiens) (UniProt P78368); settings: at 0.1 µM;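 further: values are mean inhibition figures reported as part of the GSK PKIS dataset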
Casein kinase I isoform gamma-2 (Homo sapiens), sequence (P78368 whole entry, looked up, canonical isoform): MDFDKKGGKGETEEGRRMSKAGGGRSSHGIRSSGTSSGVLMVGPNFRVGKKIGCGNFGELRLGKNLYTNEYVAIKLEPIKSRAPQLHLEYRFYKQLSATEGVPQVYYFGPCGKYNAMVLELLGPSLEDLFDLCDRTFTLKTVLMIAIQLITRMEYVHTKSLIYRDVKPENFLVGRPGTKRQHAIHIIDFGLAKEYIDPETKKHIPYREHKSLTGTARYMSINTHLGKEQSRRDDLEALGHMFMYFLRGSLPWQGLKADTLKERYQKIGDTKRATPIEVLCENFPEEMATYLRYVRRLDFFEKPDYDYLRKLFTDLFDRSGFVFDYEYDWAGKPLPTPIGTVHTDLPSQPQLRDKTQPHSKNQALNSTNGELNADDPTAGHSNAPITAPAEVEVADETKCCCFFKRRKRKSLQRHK

Serine/threonine-protein kinase pim-2 (Homo sapiens), sequence (Q9P1W9 whole entry, looked up): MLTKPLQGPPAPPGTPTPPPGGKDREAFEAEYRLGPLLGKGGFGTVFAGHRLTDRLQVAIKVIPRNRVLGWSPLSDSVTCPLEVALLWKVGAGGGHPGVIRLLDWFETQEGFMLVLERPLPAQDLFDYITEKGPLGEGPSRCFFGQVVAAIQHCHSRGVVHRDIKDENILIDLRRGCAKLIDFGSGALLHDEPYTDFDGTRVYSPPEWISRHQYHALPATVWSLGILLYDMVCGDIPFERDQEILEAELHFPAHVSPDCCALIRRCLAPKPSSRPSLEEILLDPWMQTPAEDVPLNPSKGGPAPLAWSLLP

Question: Which inhibition [1] does the source give for `Cc1ccc(C(=O)NC2CCC2)cc1-c1ccc(C(=O)NCC2CC2)cc1` here?
Answer: -0.13%

Question: And the inhibition [2]?
Answer: -0.5%

Question: And the inhibition [3]?
Answer: 0.14%

Question: What about the inhibition [4] of the same compound?
Answer: 0.63%

Question: What about the inhibition [5] of the same compound?
Answer: -0.21%

Question: What about the inhibition [6] of the same compound?
Answer: 6.34%

Question: And the inhibition [7]?
Answer: 3.12%

Question: And the inhibition [8]?
Answer: 1.33%

Question: And the inhibition [9]?
Answer: 0.45%

Question: What about the inhibition [10] of the same compound?
Answer: 1.61%

Question: What about the inhibition [11] of the same compound?
Answer: 2.24%

Question: What about the inhibition [12] of the same compound?
Answer: 2.11%

Question: And the inhibition [13]?
Answer: 1.32%

Question: What about the inhibition [14] of the same compound?
Answer: 0.09%

Question: What about the inhibition [15] of the same compound?
Answer: -0.03%

Question: What about the inhibition [16] of the same compound?
Answer: 3.36%

Question: What about the inhibition [17] of the same compound?
Answer: 6.49%

Question: And the inhibition [18]?
Answer: 2.64%

Question: And the inhibition [19]?
Answer: 3.13%

Question: What about the inhibition [20] of the same compound?
Answer: 1.72%

Question: How did the inhibition [1] turn out when `COc1cc(Nc2ncc3c(C)nc(-c4cccc(Oc5ccccc5)c4)n3n2)cc(OC)c1OC` was run?
Answer: 1.14%

Question: And the inhibition [2]?
Answer: 0.34%

Question: And the inhibition [3]?
Answer: -0.16%

Question: What about the inhibition [4] of the same compound?
Answer: -0.04%

Question: What about the inhibition [5] of the same compound?
Answer: -1.56%

Question: And the inhibition [6]?
Answer: 3.67%

Question: And the inhibition [7]?
Answer: 10.1%

Question: What about the inhibition [8] of the same compound?
Answer: 1.91%

Question: What about the inhibition [9] of the same compound?
Answer: 0.43%

Question: What about the inhibition [10] of the same compound?
Answer: 4.47%

Question: What about the inhibition [11] of the same compound?
Answer: 28.8%

Question: And the inhibition [12]?
Answer: 3.11%

Question: What about the inhibition [13] of the same compound?
Answer: 5.53%

Question: What about the inhibition [14] of the same compound?
Answer: 1.01%

Question: What about the inhibition [15] of the same compound?
Answer: -1.11%

Question: What about the inhibition [16] of the same compound?
Answer: 6.15%

Question: What about the inhibition [17] of the same compound?
Answer: 3.63%

Question: And the inhibition [18]?
Answer: 1.67%

Question: What about the inhibition [19] of the same compound?
Answer: 3.71%

Question: And the inhibition [20]?
Answer: 0.59%

Question: With `CCS(=O)(=O)c1ccc(OC)c(Nc2ncc(-c3cccc(-c4ccccc4F)c3)o2)c1` as the compound, how does the inhibition [1] read?
Answer: 0.73%

Question: What about the inhibition [2] of the same compound?
Answer: 3.42%

Question: What about the inhibition [3] of the same compound?
Answer: 0.84%

Question: And the inhibition [4]?
Answer: 0.06%

Question: What about the inhibition [5] of the same compound?
Answer: -0.29%

Question: What about the inhibition [6] of the same compound?
Answer: 0.43%

Question: And the inhibition [7]?
Answer: 2.58%

Question: And the inhibition [8]?
Answer: -1.84%

Question: And the inhibition [9]?
Answer: 6.03%

Question: And the inhibition [10]?
Answer: 0.72%

Question: And the inhibition [11]?
Answer: 5.42%

Question: And the inhibition [12]?
Answer: 0.94%

Question: What about the inhibition [13] of the same compound?
Answer: -0.72%

Question: And the inhibition [14]?
Answer: 0.42%

Question: What about the inhibition [15] of the same compound?
Answer: -0.69%

Question: What about the inhibition [16] of the same compound?
Answer: -0.76%

Question: What about the inhibition [17] of the same compound?
Answer: 4.53%

Question: And the inhibition [18]?
Answer: 0.32%

Question: What about the inhibition [19] of the same compound?
Answer: 0.08%

Question: What about the inhibition [20] of the same compound?
Answer: -0.86%

Question: Which results are given for `O=C(Nc1n[nH]c2nc(-c3ccc(O)cc3)c(Br)cc12)C1CC1`?
Answer: inhibition [1]: 75.2%; inhibition [2]: 31.9%; inhibition [3]: 73.9%; inhibition [4]: 2.42%; inhibition [5]: 3.04%; inhibition [6]: 6.92%; inhibition [7]: 17.1%; inhibition [8]: 14.2%; inhibition [9]: 19.9%; inhibition [10]: 4.12%; inhibition [11]: 22.6%; inhibition [12]: 5.99%; inhibition [13]: 5.96%; inhibition [14]: 3.73%; inhibition [15]: 4.53%; inhibition [16]: 4.72%; inhibition [17]: 5.83%; inhibition [18]: 4.64%; inhibition [19]: 5.67%; inhibition [20]: 4.14%

Question: Which inhibition [1] does the source give for `COc1cc2ncn(-c3cc(OCc4cccs4)c(C(N)=O)s3)c2cc1OC` here?
Answer: -1.58%

Question: What about the inhibition [2] of the same compound?
Answer: 3.33%

Question: And the inhibition [3]?
Answer: 8.26%

Question: What about the inhibition [4] of the same compound?
Answer: 2.5%

Question: And the inhibition [5]?
Answer: 5.17%

Question: And the inhibition [6]?
Answer: 4.36%

Question: What about the inhibition [7] of the same compound?
Answer: 23.7%

Question: And the inhibition [8]?
Answer: 6.37%

Question: And the inhibition [9]?
Answer: 24.9%

Question: And the inhibition [10]?
Answer: 3.06%

Question: What about the inhibition [11] of the same compound?
Answer: 16.7%

Question: What about the inhibition [12] of the same compound?
Answer: 4.25%

Question: What about the inhibition [13] of the same compound?
Answer: 8.81%

Question: And the inhibition [14]?
Answer: 2.91%

Question: And the inhibition [15]?
Answer: 7.11%

Question: What about the inhibition [16] of the same compound?
Answer: 2%

Question: And the inhibition [17]?
Answer: 3.36%

Question: And the inhibition [18]?
Answer: -0.26%

Question: And the inhibition [19]?
Answer: -1.01%

Question: What about the inhibition [20] of the same compound?
Answer: -1.54%
